Data taken from PubChem BioAssay (EPA / NIEHS).
Calls of active or inactive are those of the source. How the source made its calls: active means hit-call score of the fitted dose curve at least 0.9, where 1 is the maximum; inactive means score below 0.9.

Experiments:
[1] = read-out: Interleukin-1 alpha (IL1a), IL1A (gene 3552); test: BSK_KF3CT_IL1a: BioMAP Diversity Plus: KF3CT Assay for Interleukin-1 alpha (IL1a) Biomarker Activity (AID 2283070); settings: primary human keratinocytes with fibroblasts; actives raise or lower the signal
Summary of the method: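 Human keratinocyte plus foreskin fibroblast primary co-culture, sampled 24 h after chemical dosing. IL-1a measured by ELISA; responses fitted bidirectionally against DMSO baseline (negative control), so gain or loss of signal both count.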

[2] = read-out: TIMP metallopeptidase inhibitor 2 (TIMP2), TIMP2 (gene 7077); test: BSK_KF3CT_TIMP2: BioMAP Diversity Plus: KF3CT Assay for TIMP metallopeptidase inhibitor 2 (TIMP2) Biomarker Activity (AID 2283071); settings: primary human keratinocytes with fibroblasts; actives raise or lower the signal
Summary of the method: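 Human primary keratinocyte/foreskin fibroblast co-culture dosed with chemical and sampled at 24 h. TIMP-2 levels quantified by ELISA; bidirectional fitting against DMSO negative control as baseline.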

[3] = read-out: Transforming growth factor beta 1 (TGFb1), TGFB1 (gene 7040); test: BSK_KF3CT_TGFb1: BioMAP Diversity Plus: KF3CT Assay for Transforming growth factor beta 1 (TGFb1) Biomarker Activity (AID 2283072); settings: primary human keratinocytes with fibroblasts; actives raise or lower the signal
Summary of the method: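 Human keratinocyte plus foreskin fibroblast primary co-culture, dosed with chemical for 24 h. TGF-b1 quantified by ELISA. Activity fitted bidirectionally against DMSO negative control as baseline.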

[4] = read-out: C-C motif chemokine 2 (Homo sapiens) (UniProt P13500); test: BSK_KF3CT_MCP1: BioMAP Diversity Plus: KF3CT Assay for Monocyte Chemoattractant Protein 1 (MCP1/CCL2) Biomarker Activity (AID 2283073); settings: primary human keratinocytes with fibroblasts; actives raise or lower the signal
Summary of the method: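 Human keratinocyte–foreskin fibroblast co-culture; MCP-1 measured by ELISA 24 h after dosing. Bidirectional fit vs DMSO; cytotoxicity tracked by SRB total protein in parallel cultures.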

[5] = read-out: Matrix Metallopeptidase 9 (MMP9), MMP9 (gene 4318); test: BSK_KF3CT_MMP9: BioMAP Diversity Plus: KF3CT Assay for Matrix Metallopeptidase 9 (MMP9) Biomarker Activity (AID 2283074); settings: primary human keratinocytes with fibroblasts; actives raise or lower the signal;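 on AC50: MMP9 protein level quantified by ELISA in the co-culture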
Summary of the method: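 Keratinocyte plus foreskin fibroblast human primary skin co-culture was dosed with chemical and MMP-9 was quantified by ELISA 24 h later. Bidirectional curve fitting used DMSO as negative control and activity baseline.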

[6] = read-out: urokinase plasminogen activator (uPA), PLAU (gene 5328); test: BSK_KF3CT_uPA: BioMAP Diversity Plus: KF3CT Assay for urokinase plasminogen activator (uPA) Biomarker Activity (AID 2283075); settings: primary human keratinocytes with fibroblasts; actives raise or lower the signal
Summary of the method: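 Human keratinocyte plus foreskin fibroblast primary co-culture exposed to chemical for 24 h. uPA levels were quantified by ELISA, and activity was fitted bidirectionally against a DMSO negative-control baseline.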

CD40, CD40 (gene 958) [7] = test: BSK_LPS_CD40: BioMAP Diversity Plus: LPS Assay for CD40 Biomarker Activity (AID 2283076); settings: primary human HUVEC with PBMC; actives raise or lower the signal
Summary of the method: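 HUVEC plus PBMC co-culture stimulated with LPS; CD40 quantified by ELISA 24 h after compound dosing. Fitting was bidirectional relative to DMSO. SRB staining of parallel cultures flagged overt cytotoxicity.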

[8] = read-out: E-selectin (Homo sapiens) (UniProt P16581); test: BSK_LPS_Eselectin: BioMAP Diversity Plus: LPS Assay for Eselectin Biomarker Activity (AID 2283077); settings: primary human HUVEC with PBMC; actives raise or lower the signal
Summary of the method: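 Human umbilical vein endothelial cells co-cultured with PBMC under LPS stimulation; cell-surface E-selectin measured by ELISA 24 h after dosing. Change in either direction versus DMSO, with SRB total-protein staining in parallel cultures for cytotoxicity.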

[9] = BSK_LPS_SRB: Viability Assessment in the BioMAP Diversity Plus: LPS Assay (AID 2283079); settings: primary human HUVEC with PBMC;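 further: total protein by sulforhodamine B absorbance as a cytotoxicity measure; measured one day after compound addition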
Summary of the method: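 Co-culture of human umbilical vein endothelial cells and PBMC, read 24 h after dosing. Total protein by 0.1% SRB staining after 10% TCA fixation, absorbance at 560 nm; bidirectional fit against DMSO.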

[10] = read-out: Interleukin-1 alpha (IL1a), IL1A (gene 3552); test: BSK_LPS_IL1a: BioMAP Diversity Plus: LPS Assay for Interleukin-1 alpha (IL1a) Biomarker Activity (AID 2283080); settings: primary human HUVEC with PBMC; actives raise or lower the signal
Summary of the method: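 Human umbilical vein endothelial cells co-cultured with PBMC and stimulated with LPS; IL-1a measured by ELISA 24 h after dosing. Bidirectional fitting against DMSO; cytotoxicity checked by SRB staining in parallel cultures.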

[11] = read-out: Monocyte Chemoattractant Protein-1 (MCP1), CCL2 (gene 6347); test: BSK_LPS_MCP1: BioMAP Diversity Plus: LPS Assay for Monocyte Chemoattractant Protein-1 (MCP1) Biomarker Activity (AID 2283081); settings: primary human HUVEC with PBMC; actives raise or lower the signal
Summary of the method: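 Human umbilical vein endothelial cells co-cultured with PBMC, LPS-stimulated; secreted MCP-1 measured by ELISA 24 h after compound addition. Bidirectional curve fitting against DMSO baseline; SRB total-protein staining in parallel cultures for cytotoxicity.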

[12] = BSK_LPS_PGE2: BioMAP Diversity Plus: LPS Assay for Prostaglandin E2 (PGE2) Biomarker Activity (AID 2283082); settings: primary human HUVEC with PBMC; actives raise or lower the signal
Summary of the method: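 HUVEC plus PBMC co-culture stimulated with LPS; secreted PGE2 quantified by ELISA 24 h after chemical dosing. Activity fitted bidirectionally against DMSO as negative control and baseline; parallel SRB total-protein staining served as cytotoxicity check.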

[13] = read-out: Macrophage colony-stimulating factor (MCSF), CSF1 (gene 1435); test: BSK_LPS_MCSF: BioMAP Diversity Plus: LPS Assay for Macrophage colony-stimulating factor (MCSF) Biomarker Activity (AID 2283083); settings: primary human HUVEC with PBMC; actives raise or lower the signal
Summary of the method: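 HUVEC–PBMC co-culture, M-CSF measured by ELISA 24 h after chemical dosing. Fitted in both directions relative to DMSO as negative control; overt cytotoxicity assessed by SRB total-protein staining in parallel cultures.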

[14] = read-out: Tissue Factor, F3 (gene 2152); test: BSK_LPS_TissueFactor: BioMAP Diversity Plus: LPS Assay for Tissue Factor Biomarker Activity (AID 2283084); settings: primary human HUVEC with PBMC; actives raise or lower the signal
Summary of the method: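 Human umbilical vein endothelial cells co-cultured with PBMC were dosed with compound. Cell-surface CD142 was measured by ELISA 24 h later. Activity was fitted bidirectionally against DMSO, with SRB total-protein staining in parallel cultures for cytotoxicity.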

[15] = read-out: Tumor necrosis factor (Homo sapiens) (UniProt P01375); test: BSK_LPS_TNFa: BioMAP Diversity Plus: LPS Assay for Tumour Necrosis Factor alpha (TNFa) Biomarker Activity (AID 2283085); settings: primary human HUVEC with PBMC; actives raise or lower the signal
Summary of the method: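 Human umbilical vein endothelial cells co-cultured with PBMC were exposed to test chemical and TNFa measured by ELISA 24 h after dosing. Bidirectional curve fitting was done relative to DMSO as negative control and baseline.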

[16] = read-out: Vascular cell adhesion molecule 1 (VCAM1), VCAM1 (gene 7412); test: BSK_LPS_VCAM1: BioMAP Diversity Plus: LPS Assay for Vascular cell adhesion molecule 1 (VCAM1) Biomarker Activity (AID 2283086); settings: primary human HUVEC with PBMC; actives raise or lower the signal
Summary of the method: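 Human umbilical vein endothelial cells co-cultured with peripheral blood mononuclear cells under LPS stimulation were exposed to test chemical for 24 h. VCAM-1 levels were then measured by ELISA, with bidirectional curve fitting relative to DMSO as negative control and baseline.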

CD38, CD38 (gene 952) = test: BSK_SAg_CD38: BioMAP Diversity Plus: SAg Assay for CD38 Biomarker Activity (AID 2283087); settings: primary human HUVEC with PBMC; actives raise or lower the signal
Summary of the method: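 Fluorescence ELISA of cell-surface CD38 served as the read-out, with either increase or decrease fitted against DMSO controls. Cells were a human umbilical vein endothelium plus PBMC co-culture under SEB/TSST-1 stimulation, measured 24 h after dosing.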

CD40, CD40 (gene 958) [17] = test: BSK_SAg_CD40: BioMAP Diversity Plus: SAg Assay for CD40 Biomarker Activity (AID 2283088); settings: primary human HUVEC with PBMC; actives raise or lower the signal
Summary of the method: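 HUVEC plus PBMC co-culture, superantigen-activated, with CD40 read by ELISA 24 h after dosing. Curves fitted in both directions against DMSO. Overt cytotoxicity checked by parallel SRB total-protein staining.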

CD69, CD69 (gene 969) = test: BSK_SAg_CD69: BioMAP Diversity Plus: SAg Assay for CD69 Biomarker Activity (AID 2283089); settings: primary human HUVEC with PBMC; actives raise or lower the signal;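 on AC50: cell surface CD69 protein quantified by ELISA with fluorescence detection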
Summary of the method: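 ELISA, fluorescence read-out: CD69 on human umbilical vein endothelial cell + PBMC co-culture, 24 h post-dosing. Gain or loss of signal fitted bidirectionally against DMSO baseline.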

[18] = read-out: Interleukin-8 (IL8), CXCL8 (gene 3576); test: BSK_LPS_IL8: BioMAP Diversity Plus: LPS Assay for Interleukin-8 (IL8) Biomarker Activity (AID 2283078); settings: primary human HUVEC with PBMC; actives raise or lower the signal
Summary of the method: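 Human umbilical vein endothelial cells co-cultured with PBMC, LPS-stimulated, exposed to compound for 24 h. IL-8 quantified by ELISA; fitted in both directions against DMSO, with SRB total-protein staining of parallel cultures for cytotoxicity.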

Measured: AC50

Chain of E-selectin (Homo sapiens) (P16581 whole entry, looked up): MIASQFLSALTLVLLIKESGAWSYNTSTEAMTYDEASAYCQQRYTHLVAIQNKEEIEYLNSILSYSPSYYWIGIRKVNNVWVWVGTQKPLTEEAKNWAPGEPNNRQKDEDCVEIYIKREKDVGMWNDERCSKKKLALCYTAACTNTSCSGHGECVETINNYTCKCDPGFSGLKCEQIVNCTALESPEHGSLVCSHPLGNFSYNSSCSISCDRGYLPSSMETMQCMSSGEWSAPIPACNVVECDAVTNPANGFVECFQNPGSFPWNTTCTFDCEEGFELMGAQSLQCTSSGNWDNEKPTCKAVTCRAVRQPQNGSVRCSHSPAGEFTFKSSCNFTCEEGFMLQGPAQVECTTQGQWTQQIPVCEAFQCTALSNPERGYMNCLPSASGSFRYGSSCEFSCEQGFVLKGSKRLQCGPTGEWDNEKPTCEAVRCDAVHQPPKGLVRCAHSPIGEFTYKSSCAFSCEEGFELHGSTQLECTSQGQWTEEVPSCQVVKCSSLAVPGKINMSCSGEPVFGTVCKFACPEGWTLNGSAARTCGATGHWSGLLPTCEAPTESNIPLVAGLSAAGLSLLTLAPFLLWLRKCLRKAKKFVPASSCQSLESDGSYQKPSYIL
Chain of Tumor necrosis factor (Homo sapiens) (P01375 whole entry, looked up): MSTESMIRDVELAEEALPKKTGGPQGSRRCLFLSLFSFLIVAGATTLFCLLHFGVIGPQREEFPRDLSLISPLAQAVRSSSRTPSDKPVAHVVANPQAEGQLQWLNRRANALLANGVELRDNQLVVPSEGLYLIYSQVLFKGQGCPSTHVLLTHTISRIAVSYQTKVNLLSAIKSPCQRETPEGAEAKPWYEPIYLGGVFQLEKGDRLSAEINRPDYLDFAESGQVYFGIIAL

CCCCCCCCCCCCCCCCOS(=O)(=O)O
active: [1] 15.6 µM | [2] 19.5 µM | [3] 17.4 µM | [4] 16.8 µM | [5] 18.5 µM | [6] 15.6 µM | CD38, CD38 (gene 952) 5.57 µM
not listed: [18]
inactive: all other assays above

NNC(=O)c1ccncc1
not listed: [14] | [18]
inactive: all other assays above

O=S(=O)(O)c1ccc(N=Nc2c(O)ccc3cc(S(=O)(=O)O)ccc23)cc1
not listed: [18]
inactive: all other assays above

C=CN1CCCC1=O
not listed: [14]
inactive: all other assays above

OCc1ccccc1
not listed: [14]
inactive: all other assays above

c1ccc(C(O[C@@H]2CCCN(CCc3ccc4c(c3)OCO4)C2)c2ccccc2)cc1
inactive: [1] | [3] | [4] | [6] | [8] | [11] | [12] | [15] | [16]
active: [2] 3.97 µM | [5] 32.2 µM | CD40, CD40 (gene 958) [7] 29.1 µM | [18] 20 µM | [9] 26.3 µM | [10] 12.5 µM | [13] 29.8 µM | CD38, CD38 (gene 952) 30.6 µM | CD40, CD40 (gene 958) [17] 30.4 µM | CD69, CD69 (gene 969) 30.3 µM

OCCOCCOCCO
not listed: [14]
inactive: all other assays above
